Measured values taken from PubChem BioAssay (NCATS).
Where “and” joins values, the source holds several entries; their conditions need not be identical. Identical values can stand only once. Records with an inconclusive call do not appear. Calls of active or inactive are those of the source. Unless noted, the call rests on the fitted dose curve; in most records, active means well fitted curve in the direction sought with a large enough effect; inconclusive means small, poorly fitted or top-dose-only effect, or another doubt; inactive means no such curve, though single readings can be large; an effect the other way counts as inactive or inconclusive.

Columns and labels:
[1] = Cell Viability - Hek293 (AID 427;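 active means compounds whose dose-response curve shows a full or clear partial loss of cell viability, called from curve shape rather than a numeric limit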;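 further: potency means the concentration at half of the fitted maximal effect; cells exposed to compound for 40 hours at 37 °C before reading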); details: qHTS
Procedure, shortened: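 qHTS, human embryonic kidney (adenovirus-transformed) cells; 40 hr cpd, 37 °C; CellTiter-Glo ATP luminescence. Norm: DMSO = 0, 100 uM tamoxifen = 100% inhibition. Hill-fit AC50.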

[2] = Cell Viability - SK-N-SH (AID 435; calls by dose curve;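 further: potency means the concentration at half of the fitted maximal effect; compound exposure lasted 40 h at 37 °C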); details: SK-N-SH neuroblastoma cell viability qHTS
Procedure, shortened: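 Human neuroblastoma line, 40 h exposure at 37 °C, ATP quantified via luciferase luminescence; DMSO and 100 uM tamoxifen define 0 and 100% inhibition for AC50 fitting.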

[3] = Cell Viability - HUV-EC-C (AID 542); details: HUV-EC-C endothelial cell viability, qHTS; series mostly up to 92.2 µM; further: on the % scale 0 is the no-effect control and ±100 the full control effect; nearly all actives have a fitted effect of over 35% in size
Procedure, shortened: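 HUV-EC-C normal human vascular endothelial cells, 1000 cells/well, pre-incubated 5 hr at 37 °C, then exposed to compounds for 40 hr at 37 °C in complete medium. Viability measured as intracellular ATP by CellTiter-Glo luminescence; AC50 from Hill fits.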

[4] = Cell Viability - H-4-II-E (AID 543); details: H-4-II-E rat hepatoma viability; series mostly up to 92.2 µM; further: nearly all actives have a fitted effect of over 35% in size; further: potency means the concentration at half of the fitted maximal effect
Procedure, shortened: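 Rat hepatoma H-4-II-E cells (1500/well) were plated, incubated 5 hr at 37 °C, then exposed to compounds for 40 hr at 37 °C. Cellular ATP was read by CellTiter-Glo luminescence; AC50 came from Hill-equation fits of concentration-response data.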

[5] = Cell Viability - SH-SY5Y (AID 544); details: SH-SY5Y neuroblastoma cell viability; viability change, negative = cytotoxic: at 92.2 µM (top of the series); further: nearly all actives have a fitted effect of over 55% in size; further: potency means the concentration at half of the fitted maximal effect;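 on viability change, negative = cytotoxic: 0% = DMSO alone and -100% = 100 µM tamoxifen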
Procedure, shortened: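 Human neuroblastoma SH-SY5Y cells (1500/well) in complete medium were exposed to compounds for 40 hr at 37 °C; intracellular ATP was then quantified by CellTiter-Glo luminescence after 20 min at room temperature. AC50 came from Hill-equation concentration-response fits.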

[6] = Cellular Toxicity (caspase-3) Renal Proximal Tubule (AID 667); details: renal proximal tubule cells; series mostly up to 91.7 µM;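 further: cells exposed to compound for 16 hours at 37 °C before detection; 0% = DMSO basal and 100% = 10 µM staurosporine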
Procedure, shortened: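 Caspase-Glo 3/7 read-out, rat primary kidney proximal tubule cells. Compound exposure 16 h, 37 °C; detection after 1 h at RT. Activity scaled to DMSO and 10 uM staurosporine.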

[7] = target: Cytochrome P450 3A4 (Homo sapiens) (UniProt P08684); assay: qHTS Assay for Inhibitors and Substrates of Cytochrome P450 3A4 (AID 884); details: recombinant CYP3A4, Luciferin-PPXE luminescence; series mostly up to 57.1 µM; further: on the % scale 0 is the no-effect control and ±100 the full control effect; nearly all actives have a fitted effect of over 50% in size
Procedure, shortened: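 20 nM human CYP3A4 with 25 uM Luciferin-PPXE (at KM) in 200 mM KPO4, preincubated 10 min with compound; NADPH regeneration started a 60 min RT reaction. Luciferin detected by luminescence, normalized to 57 uM ketoconazole as full inhibition.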

[8] = MultiTox-Fluor Cytotoxicity Assay - LYMP1-002 - Dead Cells (AID 960); details: LYMP1-002 lymphoblastoid cells, dead-cell protease fluorescence; series mostly up to 46.1 µM;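 further: 0% = DMSO and 100% = tetraoctylammonium bromide; nearly all actives have a fitted effect of over 60% in size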
Procedure, shortened: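 Human lymphoblastoid cells (LYMP1-002), 2500/well in complete medium, were exposed to compounds for 16 hr at 37 C. Dead-cell protease activity was read as bis-AAF-R110 fluorescence (Ex/Em 485/520), normalized to DMSO and 15 uM tetraoctylammonium bromide; AC50 from Hill fits.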

[9] = Cell Viability - LYMP2-005 (AID 967); details: LYMP2-005 lymphoblastoid cell viability; series mostly up to 92.2 µM;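 further: plate controls were DMSO only for no effect and 92 µM tetraoctylammonium bromide control for full effect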
Procedure, shortened: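 Luciferase-based ATP quantitation served as the viability measure in human lymphoblastoid LYMP2-005 cells exposed to test compounds for 24 h at 37 C in complete culture medium. Potency (AC50) was obtained by fitting concentration-response curves with the Hill equation.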

[10] = Cell Viability - LYMP2-012 (AID 982); details: LYMP2-012 lymphoblastoid cell viability qHTS; series mostly up to 92.2 µM;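 further: cellular ATP by luciferase luminescence where a drop means cytotoxicity; cells exposed to compound for one day before reading; 0% = DMSO only and full loss = 92 µM tetraoctylammonium bromide; nearly all actives have a fitted effect of over 55% in size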
[11] = Cell Viability - LYMP2-018 (AID 985); details: LYMP2-018 lymphoblastoid cells, viability (qHTS); series mostly up to 92.2 µM;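 further: compound exposure lasted 24 hr at 37 °C; plate controls were DMSO only for no effect and tetraoctylammonium bromide at 92 µM for full effect; nearly all actives have a fitted effect of over 50% in size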
Procedure, shortened: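 Human lymphoblastoid cells (2500/well) were pre-incubated 5 hr at 37 C, then exposed to compounds for 24 hr at 37 C in complete medium. Viability was read as intracellular ATP by CellTiter-Glo luminescence; AC50 values came from Hill-equation fits.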

[12] = Cell Viability - LYMP1-002 - Assay at 40 hr (AID 994); details: LYMP1-002 lymphoblastoid cell viability; series mostly up to 92.2 µM;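 further: 0% = DMSO only and full inhibition = 92 µM tetraoctylammonium bromide; nearly all actives have a fitted effect of over 60% in size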
Procedure, shortened: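 Human lymphoblastoid cells, 2500/well in complete medium, were preincubated 5 hr at 37 C, then exposed to compounds for 40 hr at 37 C. Intracellular ATP was read by CellTiter-Glo luminescence after 30 min at room temperature; AC50 from Hill-equation fits.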

[13] = qHTS assay for small molecule agonists of retinoid X receptor alpha signaling (AID 588544; calls by dose curve;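 on activation: 0% = DMSO basal wells and 100% = reference agonist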); details: HEK293T RXRa-UAS-bla, beta-lactamase reporter, 18 h; 530 nm emission
[14] = target: Retinoic acid receptor RXR-alpha (Homo sapiens) (UniProt P19793); assay: as above; details: HEK293T RXRa-UAS-bla, beta-lactamase reporter, 18 h; series mostly up to 76.7 µM
[15] = qHTS assay for small molecule antagonists of retinoid X receptor alpha signaling (AID 588546; active means well fitted inhibition curve with a large enough effect in the signal ratio, with a control signal flat, not every such curve was filed as active; the % refers to the signal ratio;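 further: cells stimulated with 9-cis-retinoic acid as agonist; on the % scale 0 is the no-effect control and ±100 the full control effect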); details: HEK293T RXRa-UAS-bla, beta-lactamase ratio, antagonist mode; measured here: W530 green channel, cytotoxicity proxy
Procedure, shortened: (§1)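 Beta-lactamase reporter inhibition, read as CCF4 fluorescence ratio (ex 405, em 460/530 nm) after 2 h at RT. HEK293T UAS-bla cells, 2500/well, were stimulated with 9-cis-RA at 500 or 100 nM final alongside test compound for 18 h at 37 C.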

[16] = target: Retinoic acid receptor RXR-alpha (Homo sapiens) (UniProt P19793); assay: as above; details: HEK293T RXRa-UAS-bla, beta-lactamase ratio, antagonist mode
Procedure, shortened: as §1

[17] = target: Tumor necrosis factor (Homo sapiens) (UniProt P01375); assay: qHTS assay to identify small molecules that stimulate Tumor Necrosis Factor-alpha (TNF-alpha) secretion (AID 651757; active means well fitted curve in the direction sought with a large enough effect in the signal ratio; the % refers to the signal ratio; further: 0% is about no effect); details: Human cells, HTRF 665/615 ratio; series mostly up to 92.2 µM
Procedure, shortened: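 THP-1 cells were exposed to compounds for 17 hrs at 37 C, after which secreted TNF-alpha was measured by homogeneous HTRF (TR-FRET) using cryptate- and XL665-labeled anti-TNF-alpha antibodies, read after 3 hr at room temperature.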

[18] = qHTS assay for environmental chemicals that activate the Aryl hydrocarbon Receptor (AhR) signaling pathway (AID 651777); details: 1A2-DRE human hepatoma cells, luciferase, 24 h; activation: stronger effect = higher value; further: % of control where 0% means no effect; nearly all actives have a fitted effect of over 15% in size
Procedure, shortened: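 Human hepatoma 1A2-DRE cells stably carrying a DRE/CYP1A2 promoter–luciferase reporter, 1,200 cells/well, exposed to compound 24 hr at 37 C. Luciferase read by One-Glo luminescence after 30 min at room temperature; increased signal marks AhR activation.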

[19] = qHTS assay for small molecule agonists of the antioxidant response element (ARE) signaling pathway measured by Nrf2-dependant transcriptional activity (AID 720636; active means well fitted curve in the direction sought with a large enough effect in the repeat runs; an effect the other way counts as inactive or inconclusive; further: % of control where 0% means no effect); details: ARE-luc HepG2, Nrf2 luciferase reporter, 16 h; series mostly up to 92.4 µM
Procedure, shortened: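 ARE-luc HepG2 cells carrying an Nrf2-responsive luciferase reporter, in medium with 1% dialyzed FBS, exposed to compound for 16 hr at 37 C, 5% CO2. Luminescence read 30 min after ONE-Glo addition.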

[20] = Cell Viability - LYMP2-004 (AID 966); details: LYMP2-004 lymphoblastoid cell viability, qHTS; series mostly up to 92.2 µM;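 further: plate controls were DMSO only for no effect and tetraoctylammonium bromide control for full effect; nearly all actives have a fitted effect of over 65% in size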
Procedure, shortened: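 Human lymphoblastoid cells (2500/well) in complete medium were treated with compounds for 24 hr at 37 C, then intracellular ATP was measured by CellTiter-Glo luminescence. AC50 values came from Hill-equation fits of concentration-response data.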

Sequence of Retinoic acid receptor RXR-alpha (Homo sapiens) (P19793 whole entry, looked up): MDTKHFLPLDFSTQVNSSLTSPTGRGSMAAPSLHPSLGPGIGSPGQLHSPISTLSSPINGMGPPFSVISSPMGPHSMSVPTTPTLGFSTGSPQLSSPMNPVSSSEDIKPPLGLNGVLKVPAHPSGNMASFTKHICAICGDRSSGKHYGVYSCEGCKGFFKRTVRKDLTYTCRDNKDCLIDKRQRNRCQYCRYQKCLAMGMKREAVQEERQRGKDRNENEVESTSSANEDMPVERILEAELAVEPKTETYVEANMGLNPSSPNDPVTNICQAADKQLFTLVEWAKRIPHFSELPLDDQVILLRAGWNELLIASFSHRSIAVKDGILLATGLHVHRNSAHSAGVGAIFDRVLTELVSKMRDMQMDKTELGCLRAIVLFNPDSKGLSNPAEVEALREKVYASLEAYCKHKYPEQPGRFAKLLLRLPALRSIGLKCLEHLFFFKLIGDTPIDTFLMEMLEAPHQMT
Sequence of Tumor necrosis factor (Homo sapiens) (P01375 whole entry, looked up): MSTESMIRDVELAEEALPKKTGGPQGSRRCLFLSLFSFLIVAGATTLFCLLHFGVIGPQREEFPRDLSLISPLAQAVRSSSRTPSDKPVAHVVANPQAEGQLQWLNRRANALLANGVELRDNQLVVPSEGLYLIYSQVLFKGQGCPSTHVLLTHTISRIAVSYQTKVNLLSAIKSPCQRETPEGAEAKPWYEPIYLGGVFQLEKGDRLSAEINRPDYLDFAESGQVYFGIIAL
Sequence of Cytochrome P450 3A4 (Homo sapiens) (P08684 whole entry, looked up): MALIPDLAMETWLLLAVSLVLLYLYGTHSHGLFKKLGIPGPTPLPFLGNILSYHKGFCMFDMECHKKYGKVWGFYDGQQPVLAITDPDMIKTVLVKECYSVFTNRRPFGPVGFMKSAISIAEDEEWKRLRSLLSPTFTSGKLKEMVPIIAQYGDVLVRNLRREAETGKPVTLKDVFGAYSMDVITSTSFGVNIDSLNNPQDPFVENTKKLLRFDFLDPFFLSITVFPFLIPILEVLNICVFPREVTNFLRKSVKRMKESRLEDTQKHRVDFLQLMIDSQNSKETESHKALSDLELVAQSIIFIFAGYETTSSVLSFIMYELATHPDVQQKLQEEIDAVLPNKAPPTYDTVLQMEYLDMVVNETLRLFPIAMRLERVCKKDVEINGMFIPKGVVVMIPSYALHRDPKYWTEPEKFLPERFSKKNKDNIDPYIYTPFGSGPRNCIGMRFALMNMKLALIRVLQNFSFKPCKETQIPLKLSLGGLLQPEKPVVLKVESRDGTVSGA

c1ccc(C2CO2)cc1 (configuration not stated)
inactive: Potency [1] > 92 µM | Potency [2] > 92 µM | Potency [3] | Potency [4] | Potency [5] | outcome [6] | Potency [7] | Potency [8] | Potency [9] | Potency [10] | Potency [11] | Potency [12] | outcome [14] | max response [16] 32.3% | outcome [17] | activation [18] 0.299% | Potency [19]
-9.84%: max response [15]
-3.27%: max response [13]

COc1ccc(C=O)cc1
inactive: Potency [1] > 92 µM | Potency [2] > 92 µM | Potency [3] | Potency [4] | Potency [5] | Potency [7] | Potency [8] | Potency [20] | Potency [9] | Potency [10] | Potency [11] | Potency [12] | outcome [14] | max response [16] 14.5% | outcome [17] | activation [18] 0.954% | Potency [19]
-0.469%: max response [13]
3.67%: max response [15]

CC(C)CON=O
6.03%: max response [13]
inactive: Potency [1] > 92 µM | Potency [2] > 92 µM | Potency [3] | Potency [4] | Potency [5] | outcome [6] | Potency [7] | Potency [8] | Potency [20] | Potency [9] | Potency [10] | Potency [11] | Potency [12] | outcome [14] | max response [16] 8.37% | outcome [17] | activation [18] 1.53% | Potency [19]
-4.96%: max response [15]

Cc1coc2c1CCC(C)C2 (configuration not stated)
-8.18%: max response [15]
inactive: Potency [1] > 92 µM | Potency [2] > 92 µM | Potency [3] | Potency [4] | Potency [5] | outcome [6] | Potency [7] | Potency [8] | Potency [20] | Potency [9] | Potency [10] | Potency [11] | Potency [12] | outcome [14] | max response [16] -0.116% | outcome [17] | activation [18] 1.75% | Potency [19]
-8.64%: max response [13]

ClCC(Br)CBr (configuration not stated)
inactive: Potency [1] > 92 µM | Potency [2] > 92 µM | Potency [3] | Potency [4] | Potency [5] | outcome [6] | Potency [7] | Potency [8] | Potency [20] | Potency [9] | Potency [10] | Potency [11] | Potency [12] | outcome [14] | max response [16] 13.4% | outcome [17] | activation [18] -0.863% | Potency [19]
-9.36%: max response [13]
-1.84%: max response [15]

O=[N+]([O-])CCO
inactive: Potency [1] > 92 µM | Potency [2] > 92 µM | Potency [3] | Potency [4] | Potency [5] | outcome [6] | Potency [7] | Potency [8] | Potency [20] | Potency [10] | Potency [11] | Potency [12] | outcome [14] | max response [16] -8.95% | outcome [17] | activation [18] -2.02% | Potency [19]
2.49%: max response [15]
10.9%: max response [13]

ClCCCCl
1.73%: max response [13]
-7.74%: max response [15]
inactive: Potency [1] > 92 µM | Potency [2] > 92 µM | Potency [3] | Potency [4] | Potency [5] | outcome [6] | Potency [7] | Potency [8] | Potency [9] | Potency [10] | Potency [11] | Potency [12] | outcome [14] | max response [16] 9.28% | outcome [17] | activation [18] -1.95% | Potency [19]

CCCCOC(=O)c1ccccc1N
-0.876%: max response [15]
inactive: Potency [1] > 92 µM | Potency [2] > 92 µM | Potency [3] | Potency [4] | Potency [5] | outcome [6] | Potency [7] | Potency [8] | Potency [20] | Potency [9] | Potency [10] | Potency [11] | Potency [12] | outcome [14] | max response [16] 6.01% | outcome [17] | activation [18] 0.138% | Potency [19]
-10.9%: max response [13]

Nc1ccc(Oc2ccc(N)cc2)cc1
6.59% and -0.644%: max response [13]
-3.97% and -1.47%: max response [15]
inactive: Potency [1] > 92 µM | Potency [2] > 92 µM | Potency [3] | Potency [5] | outcome [6] | Potency [8] | Potency [20] | Potency [9] | Potency [10] | Potency [11] | Potency [12] | outcome [14] | max response [16] 4.6% and -3% | activation [18] 2.36% and 5.82% | Potency [19]

CC(C)(Cl)[N+](=O)[O-]
-3.38%: max response [13]
inactive: Potency [1] > 92 µM | Potency [2] > 92 µM | Potency [3] | Potency [4] | Potency [5] | outcome [6] | Potency [7] | Potency [8] | Potency [20] | Potency [9] | Potency [10] | Potency [11] | Potency [12] | outcome [14] | max response [16] 5.8% | outcome [17] | activation [18] -0.364% | Potency [19]
-8.14%: max response [15]

CC(C#N)CCC#N (configuration not stated)
inactive: Potency [1] > 92 µM | Potency [2] > 92 µM | Potency [3] | Potency [4] | Potency [5] | outcome [6] | Potency [7] | Potency [8] | Potency [20] | Potency [10] | Potency [11] | Potency [12] | outcome [14] | max response [16] -1.63% | outcome [17] | activation [18] -0.458% | Potency [19]
-11.4%: max response [13]
-1.82%: max response [15]

CNC(=O)O/N=C/C(C)(C)S(C)=O (configuration not stated)
-20.3% and 7.58%: max response [13]
-10.1% and 0.325%: max response [15]
inactive: Potency [1] > 92 µM | Potency [2] > 92 µM | Potency [3] | Potency [4] | outcome [6] | Potency [7] | Potency [8] | Potency [20] | Potency [9] | Potency [10] | Potency [11] | Potency [12] | outcome [14] | max response [16] 12.4% and -11.4% | outcome [17] | Potency [19]

COC(=O)Nc1nc2ccccc2[nH]1
active: Potency [4] 3.98 µM | Potency [5] 7.94 µM
1.76%: max response [15]
inactive: Potency [1] > 92 µM | Potency [2] > 92 µM | outcome [6] | Potency [9] | Potency [10] | Potency [11] | max response [16] -21.4% | outcome [17] | activation [18] 7.05%
